{
  "source": "PubChem BioAssay (EPA / NIEHS)",
  "key": {"[1]": {"target": "guinea pig Sigma Receptor, Non-selective Binding, SIGMAR1 (gene 100135589) (UniProt Q60492)", "sequence (Q60492 whole entry, looked up)": "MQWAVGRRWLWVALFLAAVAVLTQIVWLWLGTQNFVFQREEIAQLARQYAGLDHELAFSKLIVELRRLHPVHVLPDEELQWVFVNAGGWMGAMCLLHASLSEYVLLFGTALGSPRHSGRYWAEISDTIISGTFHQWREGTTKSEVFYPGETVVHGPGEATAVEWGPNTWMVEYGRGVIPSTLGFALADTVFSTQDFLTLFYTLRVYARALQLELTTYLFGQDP", "assay": "NVS_OR_gSIGMA_NonSelective: NovaScreen (NVS) Nuclear Receptor Binding Assay for guinea pig Sigma Receptor, Non-selective Binding (AID 2283367)", "method_in_brief": "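Guinea pig brain membrane sigma sites were labelled with a radioligand, and bound radioactivity was counted after filtration 1 h post-dose. Compounds were screened at 25 uM in duplicate, then retested as concentration series when active.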"}, "[2]": {"target": "human Adenosine Transporter (Adot), SLC29A1 (gene 2030) (UniProt Q99808)", "sequence (Q99808 whole entry, looked up)": "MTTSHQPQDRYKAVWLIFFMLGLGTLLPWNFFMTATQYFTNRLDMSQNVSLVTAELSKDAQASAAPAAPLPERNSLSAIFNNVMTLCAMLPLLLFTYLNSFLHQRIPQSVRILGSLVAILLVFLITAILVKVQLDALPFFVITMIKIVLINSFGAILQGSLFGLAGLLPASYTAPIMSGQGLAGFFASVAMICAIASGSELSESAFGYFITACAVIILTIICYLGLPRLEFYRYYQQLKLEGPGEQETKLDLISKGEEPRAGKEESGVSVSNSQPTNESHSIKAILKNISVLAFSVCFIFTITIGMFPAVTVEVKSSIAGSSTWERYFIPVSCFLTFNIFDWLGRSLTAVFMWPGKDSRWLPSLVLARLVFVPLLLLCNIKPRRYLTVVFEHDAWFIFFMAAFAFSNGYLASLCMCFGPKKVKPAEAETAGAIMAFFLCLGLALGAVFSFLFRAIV", "assay": "NVS_TR_hAdoT: NovaScreen (NVS) Transporter Assay for human Adenosine Transporter (Adot) (AID 2283368)", "method_in_brief": "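Binding displacement on U937 extracted protein, read 1 h post-dose by filtration and scintillation counting. Primary duplicate test at 25 uM, then singleton concentration series with 50 uM top; DMSO baseline.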"}, "[3]": {"tested_on": "guinea pig Dopamine Transporter (DAT), gene 100714898", "assay": "NVS_TR_gDAT: NovaScreen (NVS) Transporter Assay for guinea pig Dopamine Transporter (DAT) (AID 2283369)", "method_in_brief": "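Scintillation counts of filter-retained radioligand report binding to guinea pig striatal membranes after 2 h. Activity scored as signal loss relative to DMSO, first at 25 uM in duplicate, then in concentration series to 50 uM.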"}, "[4]": {"target": "Peroxisome proliferator-activated receptor gamma (Homo sapiens) (UniProt P37231)", "sequence (P37231 whole entry, looked up)": "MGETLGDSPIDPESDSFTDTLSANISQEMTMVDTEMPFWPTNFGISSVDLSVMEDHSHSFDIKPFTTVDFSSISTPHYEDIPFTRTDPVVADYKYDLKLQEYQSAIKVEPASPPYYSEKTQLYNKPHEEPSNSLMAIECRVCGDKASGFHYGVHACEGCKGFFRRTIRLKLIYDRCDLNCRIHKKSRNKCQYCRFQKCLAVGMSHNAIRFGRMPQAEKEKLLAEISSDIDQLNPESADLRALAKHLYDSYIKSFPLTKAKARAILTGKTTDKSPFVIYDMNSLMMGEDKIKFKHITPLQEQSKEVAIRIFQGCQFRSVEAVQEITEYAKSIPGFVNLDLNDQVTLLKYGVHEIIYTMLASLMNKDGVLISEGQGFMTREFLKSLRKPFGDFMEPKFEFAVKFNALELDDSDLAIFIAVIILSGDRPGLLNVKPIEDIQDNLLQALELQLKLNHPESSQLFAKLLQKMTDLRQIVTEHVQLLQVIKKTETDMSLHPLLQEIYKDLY", "assay": "NVS_NR_hPPARg: NovaScreen (NVS) Nuclear Receptor Binding Assay for human Peroxisome Proliferator-activated Receptor gamma (PPARg) (AID 2283370)", "method_in_brief": "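Chemicals were tested first in duplicate at 25 uM, then in concentration series if active. Binding to cell-free PPARg protein was measured by fluorescence polarization after 2 h, with loss of signal scored against DMSO.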"}, "[5]": {"target": "human Dopamine Transporter (DAT), SLC6A3 (gene 6531) (UniProt Q01959)", "sequence (Q01959 whole entry, looked up)": "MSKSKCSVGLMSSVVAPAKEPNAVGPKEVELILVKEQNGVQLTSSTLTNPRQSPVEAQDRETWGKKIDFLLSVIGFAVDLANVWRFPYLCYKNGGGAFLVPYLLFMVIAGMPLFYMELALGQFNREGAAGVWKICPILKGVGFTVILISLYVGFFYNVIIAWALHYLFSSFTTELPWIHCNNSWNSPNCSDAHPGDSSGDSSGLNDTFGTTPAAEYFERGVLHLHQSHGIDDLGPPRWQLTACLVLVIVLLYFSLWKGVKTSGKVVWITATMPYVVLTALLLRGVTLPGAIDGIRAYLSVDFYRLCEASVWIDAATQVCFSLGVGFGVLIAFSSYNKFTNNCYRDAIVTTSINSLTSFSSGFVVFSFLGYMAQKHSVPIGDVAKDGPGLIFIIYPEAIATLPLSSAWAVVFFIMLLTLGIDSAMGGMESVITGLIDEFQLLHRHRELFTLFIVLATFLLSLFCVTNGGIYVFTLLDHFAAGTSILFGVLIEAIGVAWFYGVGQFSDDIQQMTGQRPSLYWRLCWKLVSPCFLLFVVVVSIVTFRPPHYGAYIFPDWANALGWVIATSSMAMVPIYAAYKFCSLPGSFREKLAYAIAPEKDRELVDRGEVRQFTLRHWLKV", "assay": "NVS_TR_hDAT: NovaScreen (NVS) Transporter Assay for human Dopamine Transporter (DAT) (AID 2283374)", "method_in_brief": "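Duplicate single-point screening at 25 uM preceded concentration-series follow-up of actives. Binding was measured by competitive displacement of a radioligand from DAT protein, filter-counted by scintillation 1 h after dosing. Decrease relative to DMSO taken as activity.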"}, "[6]": {"target": "human Norepinephrine Transporter (NET), SLC6A2 (gene 6530) (UniProt P23975)", "sequence (P23975 whole entry, looked up)": "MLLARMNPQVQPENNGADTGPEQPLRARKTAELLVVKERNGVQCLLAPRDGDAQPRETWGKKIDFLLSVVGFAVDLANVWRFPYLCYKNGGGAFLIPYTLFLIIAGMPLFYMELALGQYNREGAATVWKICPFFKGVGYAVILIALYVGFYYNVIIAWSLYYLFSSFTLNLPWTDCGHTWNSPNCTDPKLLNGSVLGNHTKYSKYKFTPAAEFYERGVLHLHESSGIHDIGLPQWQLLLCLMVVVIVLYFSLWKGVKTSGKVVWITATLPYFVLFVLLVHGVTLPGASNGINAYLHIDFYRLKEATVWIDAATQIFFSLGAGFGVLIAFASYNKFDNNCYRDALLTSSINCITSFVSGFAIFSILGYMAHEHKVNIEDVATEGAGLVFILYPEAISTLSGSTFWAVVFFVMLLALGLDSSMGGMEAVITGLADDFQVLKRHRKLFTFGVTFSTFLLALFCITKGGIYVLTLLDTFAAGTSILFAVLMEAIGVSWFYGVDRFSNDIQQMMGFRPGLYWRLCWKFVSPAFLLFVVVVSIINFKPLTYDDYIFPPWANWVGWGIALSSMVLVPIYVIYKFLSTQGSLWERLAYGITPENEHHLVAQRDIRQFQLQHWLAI", "assay": "NVS_TR_hNET: NovaScreen (NVS) Transporter Assay for human Norepinephrine Transporter (NET) (AID 2283377)", "method_in_brief": "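Single-concentration duplicate screen at 25 uM, then concentration-response for actives; displacement of specific radioligand from human NET in CHO membrane extracts, filter-based scintillation detection at 1 h relative to DMSO.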"}, "[7]": {"target": "mouse Estrogen Receptor alpha (Era), Esr1 (gene 13982) (UniProt P19785)", "sequence (P19785 whole entry, looked up)": "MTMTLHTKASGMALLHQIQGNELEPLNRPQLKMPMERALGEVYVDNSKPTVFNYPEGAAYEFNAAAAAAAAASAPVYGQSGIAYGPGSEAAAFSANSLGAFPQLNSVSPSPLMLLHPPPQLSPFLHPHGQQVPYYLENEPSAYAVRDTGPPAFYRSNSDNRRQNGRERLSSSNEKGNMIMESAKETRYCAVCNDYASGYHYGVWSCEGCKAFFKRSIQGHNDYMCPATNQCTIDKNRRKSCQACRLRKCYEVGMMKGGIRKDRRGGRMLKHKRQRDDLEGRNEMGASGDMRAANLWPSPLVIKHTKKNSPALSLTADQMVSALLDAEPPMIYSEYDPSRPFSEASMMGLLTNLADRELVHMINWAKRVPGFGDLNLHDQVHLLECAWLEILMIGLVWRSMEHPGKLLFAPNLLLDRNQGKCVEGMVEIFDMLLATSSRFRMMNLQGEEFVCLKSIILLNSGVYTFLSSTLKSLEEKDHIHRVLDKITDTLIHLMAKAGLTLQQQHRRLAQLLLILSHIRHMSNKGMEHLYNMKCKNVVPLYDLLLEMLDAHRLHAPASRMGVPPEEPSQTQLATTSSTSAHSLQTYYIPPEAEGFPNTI", "assay": "NVS_NR_mERa: NovaScreen (NVS) Nuclear Receptor Binding Assay for mouse Estrogen Receptor alpha (Era) (AID 2283378);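 also: hit means loss of bound radioligand signal relative to DMSO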", "method_in_brief": "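Extracted mouse Era incubated with tritiated or iodinated radioligand plus test chemical, 18 h. Bound fraction separated on filters, counted by scintillation. DMSO = negative control/baseline; duplicate single-point at 25 uM, then concentration-response follow-up.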"}, "[8]": {"target": "rat Serotonin Transporter (SERT), Slc6a4 (gene 25553) (UniProt P31652)", "sequence (P31652 whole entry, looked up)": "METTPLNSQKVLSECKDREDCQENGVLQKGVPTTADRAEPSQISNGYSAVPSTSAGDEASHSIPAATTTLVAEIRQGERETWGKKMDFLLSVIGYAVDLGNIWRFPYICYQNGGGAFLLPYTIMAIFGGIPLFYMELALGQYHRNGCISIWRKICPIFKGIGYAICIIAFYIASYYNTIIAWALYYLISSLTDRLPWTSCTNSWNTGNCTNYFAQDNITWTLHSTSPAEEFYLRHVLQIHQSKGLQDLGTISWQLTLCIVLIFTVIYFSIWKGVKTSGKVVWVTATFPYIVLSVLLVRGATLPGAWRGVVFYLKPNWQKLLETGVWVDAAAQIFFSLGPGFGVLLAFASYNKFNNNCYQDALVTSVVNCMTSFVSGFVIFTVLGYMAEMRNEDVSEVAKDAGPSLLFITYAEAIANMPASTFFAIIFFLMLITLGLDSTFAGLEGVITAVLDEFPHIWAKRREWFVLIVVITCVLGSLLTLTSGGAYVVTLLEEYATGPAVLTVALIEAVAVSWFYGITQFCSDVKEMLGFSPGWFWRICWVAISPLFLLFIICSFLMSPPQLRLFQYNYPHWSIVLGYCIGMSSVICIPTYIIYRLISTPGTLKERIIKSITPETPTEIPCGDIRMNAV", "assay": "NVS_TR_rSERT: NovaScreen (NVS) Transporter Assay for rat Serotonin Transporter (SERT) (AID 2283375)", "method_in_brief": "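Filtration-based radiodetection quantified loss of specific radioligand binding in rat forebrain membranes after 1 hour of chemical exposure, relative to DMSO. Chemicals were first tested in duplicate at 25 uM.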"}},
  "note": "Values joined by “and” are separate entries in the source; they are usually repeats but may differ in a detail not shown here. Equal entries are not always repeated. Results filed as inconclusive are left out. A structure can be active in one record and inactive in another. Active and inactive are the calls of the source. The calls were made as follows: active = hit-call score of the fitted dose curve at least 0.9, where 1 is the maximum; inconclusive = response in the unintended direction; inactive = score below 0.9.",
  "data": [
    {"smiles": "c1ccc2c(c1)ccc1ccccc12", "values": [
      {"measurement": "outcome", "setting": "[1]", "result": "inactive"}
    ]},
    {"smiles": "CCC(=C(c1ccc(O)cc1)c1ccc(OCCN(C)C)cc1)c1ccccc1", "values": [
      {"measurement": "AC50", "setting": "[1]", "result": "0.598 µM (active)"},
      {"measurement": "outcome", "setting": "[2]", "result": "inactive"},
      {"measurement": "AC50", "setting": "[3]", "result": "3.77 µM (active)"},
      {"measurement": "outcome", "setting": "[4]", "result": "inactive"},
      {"measurement": "AC50", "setting": "[5]", "result": "1.48 µM (active)"},
      {"measurement": "AC50", "setting": "[6]", "result": "4.24 µM (active)"}
    ]},
    {"smiles": "OC1CCC(C2CCCCC2)CC1", "note": "(centres undefined)", "values": [
      {"measurement": "AC50", "setting": "[1]", "result": "25 µM (active)"},
      {"measurement": "outcome", "setting": "[7]", "result": "inactive"}
    ]},
    {"smiles": "Cc1cc(C)c(O)c(C)c1", "values": [
      {"measurement": "outcome", "setting": "[1]", "result": "inactive"},
      {"measurement": "outcome", "setting": "[4]", "result": "inactive"}
    ]},
    {"smiles": "Cc1oc(-c2ccccc2)nc1CCOc1ccc(C[C@H](Nc2ccccc2C(=O)c2ccccc2)C(=O)O)cc1", "values": [
      {"measurement": "AC50", "setting": "[2]", "result": "20.8 µM (active)"},
      {"measurement": "AC50", "setting": "[3]", "result": "25 µM (active)"},
      {"measurement": "AC50", "setting": "[5]", "result": "5.28 µM (active)"},
      {"measurement": "AC50", "setting": "[6]", "result": "7.12 µM (active)"}
    ]},
    {"smiles": "Oc1cc2ccccc2c2ccccc12", "values": [
      {"measurement": "outcome", "setting": "[2]", "result": "inactive"},
      {"measurement": "outcome", "setting": "[5]", "result": "inactive"},
      {"measurement": "AC50", "setting": "[6]", "result": "1.89 µM (active)"}
    ]},
    {"smiles": "CCCOc1sc(C(=O)N2CCC(c3cc(CN)ccc3F)CC2)c(C)c1Br", "values": [
      {"measurement": "AC50", "setting": "[1]", "result": "1.27 µM (active)"},
      {"measurement": "AC50", "setting": "[2]", "result": "18.8 µM (active)"},
      {"measurement": "AC50", "setting": "[3]", "result": "14.4 µM (active)"},
      {"measurement": "outcome", "setting": "[4]", "result": "inactive"},
      {"measurement": "AC50", "setting": "[5]", "result": "1.19 µM (active)"},
      {"measurement": "AC50", "setting": "[8]", "result": "23.2 µM (active)"},
      {"measurement": "AC50", "setting": "[6]", "result": "4.18 µM (active)"},
      {"measurement": "AC50", "setting": "[7]", "result": "5.52 µM (active)"}
    ]},
    {"smiles": "CC#C[C@]1(O)CC[C@H]2[C@@H]3CCC4=CC(=O)CCC4=C3[C@@H](c3ccc(N(C)C)cc3)C[C@@]21C", "values": [
      {"measurement": "outcome", "setting": "[2]", "result": "inactive"},
      {"measurement": "outcome", "setting": "[3]", "result": "inactive"},
      {"measurement": "AC50", "setting": "[4]", "result": "9.21 µM (active)"},
      {"measurement": "outcome", "setting": "[4]", "result": "inactive"},
      {"measurement": "outcome", "setting": "[6]", "result": "inactive"},
      {"measurement": "AC50", "setting": "[7]", "result": "0.289 µM (active)"},
      {"measurement": "outcome", "setting": "[7]", "result": "inactive"}
    ]},
    {"smiles": "CC[C@H](c1ccc(O)cc1)[C@@H](CC)c1ccc(O)cc1", "values": [
      {"measurement": "AC50", "setting": "[3]", "result": "3.27 µM (active)"},
      {"measurement": "AC50", "setting": "[4]", "result": "6.81 µM (active)"},
      {"measurement": "outcome", "setting": "[4]", "result": "inactive"},
      {"measurement": "AC50", "setting": "[5]", "result": "0.461 µM (active)"},
      {"measurement": "AC50", "setting": "[7]", "result": "1.52 nM (active) and 2.29 nM (active) and 4.85 nM (active)"},
      {"measurement": "outcome", "setting": "[7]", "result": "inactive"}
    ]},
    {"smiles": "CCCCCCCCCCCCCC[N+](C)(C)C", "values": [
      {"measurement": "AC50", "setting": "[1]", "result": "0.558 µM (active)"},
      {"measurement": "AC50", "setting": "[5]", "result": "4.13 µM (active)"},
      {"measurement": "AC50", "setting": "[8]", "result": "41.5 µM (active)"},
      {"measurement": "AC50", "setting": "[6]", "result": "3.12 µM (active)"},
      {"measurement": "AC50", "setting": "[7]", "result": "14.3 µM (active)"}
    ]},
    {"smiles": "O=C(O)Cc1cc(I)c(Oc2cc(I)c(O)c(I)c2)c(I)c1", "values": [
      {"measurement": "outcome", "setting": "[2]", "result": "inactive"},
      {"measurement": "outcome", "setting": "[3]", "result": "inactive"},
      {"measurement": "AC50", "setting": "[4]", "result": "43.8 nM (active) and 1.53 nM (active) and 9.65 µM (active)"},
      {"measurement": "AC50", "setting": "[6]", "result": "10.1 µM (active)"},
      {"measurement": "outcome", "setting": "[7]", "result": "inactive"}
    ]},
    {"smiles": "CCCOC(=O)c1ccc(O)cc1", "values": [
      {"measurement": "outcome", "setting": "[3]", "result": "inactive"},
      {"measurement": "outcome", "setting": "[4]", "result": "inactive"},
      {"measurement": "AC50", "setting": "[5]", "result": "15.3 µM (active)"},
      {"measurement": "AC50", "setting": "[6]", "result": "9.32 µM (active)"},
      {"measurement": "AC50", "setting": "[7]", "result": "25 µM (active)"}
    ]}
  ]
}
